Reference: the supplement of paper PMC10338343
± gives the standard deviation. Over roughly 6,600 sequences, “pre-steady-state target cleavage rate” has its median near 0.07; the highest 2% begin near 0.72. Many of the other results were omitted from the sample, so the highest values are more common in it than they were.

test system: MIWI (PIWIL1) piRISC loaded with Kctd7 piRNA (30 nt); test: pre-steady-state target cleavage rate (min^-1); MIWI and MILI are mouse PIWI proteins and EfPiwi is from a freshwater sponge; tags in brackets are library labels; higher = faster piRNA-guided slicing of the target; conditions: guide: Kctd7 piRNA 5'p-UGUUAAUCUCUCAGAGAAGGUGACAGUGAU; auxiliary factor: 500 nM mouse GTSF1
Procedure, shortened: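 The method was Cleave-'n-Seq, in which uncleaved targets from a transcribed, DNA-blocked target RNA library were sequenced after exposure to active affinity-purified piRISC carrying one synthetic guide, with or without GTSF1 partner protein. Reactions contained 0.1 nM library, 1 nM piRISC and, where present, 500 nM GTSF1 in HEPES–potassium acetate buffer at 33 °C for 0–8 or 0–960 min. Reads were normalised to depth and to weakly complementary targets, three trials were pooled, and k3 was capped at 0.0001 min^-1. The pre-steady-state cleavage rate came from a burst-and-steady-state fit.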

Row | Sequence | pre-steady-state target cleavage rate
1 | UAGUGACACACGUUGUCUGAGAGAUUAACA | 0.0596 ± 0.011
2 | UAGUCUGUCACCUUCUGUGAGAGAUAAACA | 0.0539 ± 0.0081
3 | UAGUCUGUCACCUUCUGUCAGAGAUUAACA | 0.01 ± 0.0034
4 | UACAGUGUCAGCUUCUCUGAGAGAUUAACA | 0.622 ± 0.028
5 | UACUCUGUCACCUUCUCUGAGAGUUUAACA | 0.781 ± 0.098
6 | UUCACUGGUCACCUUCUCUGAGAGAUUAACA | 0.652 ± 0.034
7 | UACACUGUCACCUUGUCUGAGAGAUUUUGA | 1.02 ± 0.24
8 | UACACUAGUCACCUUCUCUGAGAGAUUAACA | 0.663 ± 0.029
9 | UAGUCUGUCAACUUCUCUGAGAGAUUAACA | 0.593 ± 0.024
10 | UACUCUGUCACCAUCUCUGAGAGAUUAACA | 0.69 ± 0.036
11 | UAGAGCUGUCACCUUCUCUGAGAGAUUAACA | 0.706 ± 0.047
12 | UAGUGACAGACCUUCUCUGAGAGACUAACA | 0.0225 ± 0.0061
13 | UUGACUGUCACCUUCUCUGAGAGAUUAACA | 0.777 ± 0.042
14 | UAGACUGUCUGGUUCUCUGAGAGAUUAUGA | < 0.0001
15 | UUCACUGUCACCAUCUCUGUGAGAUUAACA | 0.215 ± 0.015
16 | UUCACUGUCACCUUCUCUCUGAGAUUAACA | 0.0263 ± 0.0076
17 | UACACUGUCACCUUCUCUGAGAGAUUAACG [g2:g28:cont:t1G] | 0.566 ± 0.047
18 | UACACUGACACCUUCUCUGAGAGAUUUUGA | 0.0697 ± 0.019
19 | AUCACUGUCACCUUCACUGAGACAUUAACA | 0.252 ± 0.024
20 | UAGUGACUCACCUUCUCUCAGAGAUAAACA | 0.0156 ± 0.0032
21 | UUCACUGUCUACCUUCUCUGAGAGAUUAACA | 0.208 ± 0.022
22 | UAGUCUGUCACCAUUCUCUGAGAGAUUAACA | 0.601 ± 0.03
23 | UACACUCAGACCUUCUCUGAGAGAUUAAGA | 0.0222 ± 0.0091
24 | UAGACUGUCACCGUUCUCUGAGAGAUUAACA | 0.625 ± 0.041

Row | Sequence | pre-steady-state target cleavage rate
25 | AUCACUGAGACCUUCUCUGAGAGAUAUUGA | 0.0157 ± 0.0047
26 | UAGUGACAGUGCCUUCUCUGAGAGAUUAACA | 0.356 ± 0.034
27 | UAGUGUGUCACCUUCUCUGAGAGUUUAUCA | 0.232 ± 0.056
28 | UAGACUGUCACCUUCUCUGAGAGAUUAAA | 0.141 ± 0.018
29 | CUCACUGUCACCUUCUCUGAGAGAUUAACA | 0.714 ± 0.031
30 | UAGUGACAGUCCUUACUCUGAGAGAUUAACA | 0.0326 ± 0.0043
31 | UAGUGACUCACCCUCUCUGAGAGAUUAACA | 0.415 ± 0.045
32 | AUCAGACUCACCUUCUCUGAGAGAUUAACA | 0.726 ± 0.045
33 | UAGUGACAGUCCUUCUCUGAGAGAUUAAACA | 0.0368 ± 0.0052
34 | UACACUGUCACCUUGUCUGAGAGAUUUACA | 0.989 ± 0.19
35 | UAGUCUGGUCACCUUCUCUGAGAGAUUAACA | 0.749 ± 0.046
36 | AACACUGUCUCCUUCUCUGAGAGAUUAACA | 0.738 ± 0.039
37 | UUCACUGUCACCUUCUCUGAGAGAAAUACA | 0.179 ± 0.038
38 | UAGACUGUCACCUACUCUGAGAGAUUAACA | 0.666 ± 0.049
39 | UAGUGACUCUCCUUCUCUGAGAGUUUAACA | 0.035 ± 0.007
40 | UUCUGAGUCACCUUCUCUGAGAGAUUAACA | 0.657 ± 0.059
41 | UAGUGACUCUGCUUCUCUGAGAGAUUAACA | 0.00843 ± 0.0019
42 | AUCACUGUCAGCUUCUCUGUGAGAUUAACA | 0.237 ± 0.013
43 | UAGACUGUCACUUUCUCUGAGAGAUUAACA | 0.8 ± 0.043
44 | UAGAGUGUCACCUACUCUGAGAGAUUAACA | 0.765 ± 0.042
45 | UUCACUCUCACCUUCUCUGAGAGAUUAACA | 0.54 ± 0.028
46 | UACACUGUCGCCUUCUCUGAGAGAUUAACA | 0.708 ± 0.042
47 | AUCACUGUCACCUUGUCUGAGAGUUUAACA | 0.745 ± 0.15
48 | UUCACUGUCACCUUGUCUGAGUGAUUAACA | 0.0394 ± 0.0054

Row | Sequence | pre-steady-state target cleavage rate
49 | UUCAGUGUCAGCUUCUCUGAGAGAUUAACA | 0.609 ± 0.032
50 | UAGUGACACACCUUCUCAGAGUGAUUAACA | 0.00558 ± 0.0037
51 | UAGUGACAGUGCAUUCUCUGAGAGAUUAACA | 0.0141 ± 0.0028
52 | UAGUGUGUCACCUUCUCUGAGACAUUUACA | 0.028 ± 0.0097
53 | AUCACUGUUACCUUCUCUGAGAGAUUAACA | 0.553 ± 0.033
54 | AUCACUGAGACCUUCUCUGAGAGAUUAAGA | 0.17 ± 0.033
55 | UUGCACUGUCACCUUCUCUGAGAGAUUAACA | 0.781 ± 0.045
56 | AUCACUGUCACUUUCUCUGAGAGAUUAACA | 0.794 ± 0.04
57 | UAGACCUGUCACCUUCUCUGAGAGAUUAACA | 0.652 ± 0.043
58 | UUCACAGUCACCUUCUCUGAGAGAUUAAGA | 0.137 ± 0.027
59 | AUCACUCUCACCUUCUCUGAGAGAUUAUGA | 0.049 ± 0.018
60 | AAGACUGUCACCUUCUCUGAGAGAUUAAGA | 0.238 ± 0.037
61 | UAGUGACAGUCCUUCUCAGAGAGUUUAACA | 0.0044 ± 0.0027
62 | UAGACUGUCACCUUUUCUGAGAGAUUAACA | 0.732 ± 0.034
63 | UACUACUGUCACCUUCUCUGAGAGAUUAACA | 0.694 ± 0.032
64 | UAGUGAGUCACCUUCUGUGAGAGAUUUUGA | 0.012 ± 0.0055
65 | UAGACUGACACCUUCUCUGAGAGAUUAACA | 0.62 ± 0.035
66 | AUCAAUGUCACCUUCUCUGAGAGAUUAACA | 0.672 ± 0.03
67 | UAGUGACAGACCUUCCUCUGAGAGAUUAACA | 0.0189 ± 0.004
68 | UUCACUGUCACCUUCUCUCAGAGAUUUACA | 0.0958 ± 0.015
69 | UAGUGACUGACCUUCUCUGAGAGAUUAUGA | 0.00985 ± 0.0048
70 | UAGUCUGUCACCUCUCUGAGAGAUUAACA | 0.447 ± 0.048
71 | AUCACUGUCACUUCUCUGAGAGAUUAACA | 0.628 ± 0.044
72 | UACACUGUCACGUUCUCUGAGAGAUUAACA | 0.743 ± 0.037
